PubChem BioAssay (NCI)
About 83,000 compounds went through this panel and 20% of them were active in at least one assay; those are over-represented in the sample as a whole.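 Testing used 96-well plates and a 48-hour single-concentration exposure. Example: -40 means 40% of the starting cells died.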 The source made the active and inactive calls. How the source made its calls: active means growth percent below 10; inactive means the rest.

Experiments:
Assay in all cases: NCI-60 one-dose screen, 48 h (100 = growth as untreated, 0 = no growth, -100 = all killed)
Conditions in all cases: 10 µM unless noted
HCT-15 colon = tested on: HCT-15 colon
HT29 colon = tested on: HT29 colon
SNB-75 CNS = tested on: SNB-75 CNS
SNB-19 CNS = tested on: SNB-19 CNS
U251 CNS = tested on: U251 CNS
PC-3 prostate = tested on: PC-3 prostate
SK-MEL-5 melanoma = tested on: SK-MEL-5 melanoma
UACC-62 melanoma = tested on: UACC-62 melanoma
LOX IMVI melanoma = tested on: LOX IMVI melanoma
SK-MEL-28 melanoma = tested on: SK-MEL-28 melanoma
SK-MEL-2 melanoma = tested on: SK-MEL-2 melanoma
EKVX NSCLC = tested on: EKVX NSCLC
SN12C renal = tested on: SN12C renal
UO-31 renal = tested on: UO-31 renal
TK-10 renal = tested on: TK-10 renal
ACHN renal = tested on: ACHN renal
CAKI-1 renal = tested on: CAKI-1 renal
A498 renal = tested on: A498 renal
CCRF-CEM leukemia = tested on: CCRF-CEM leukemia
MOLT-4 leukemia = tested on: MOLT-4 leukemia

Measured: growth

C=C(C)[C@@H]1CC[C@]2(C(N)=O)CC[C@]3(C)[C@H](CC[C@@H]4[C@@]5(C)CC[C@H](O)C(C)(C)[C@@H]5CC[C@]43C)[C@@H]12
active: HCT-15 colon 6.36% [100 µM] | HT29 colon -49.5% [100 µM] | SNB-75 CNS -39.1% [100 µM] | SNB-19 CNS 1.3% [100 µM] | U251 CNS -69.3% [100 µM] | PC-3 prostate -24.5% [100 µM] | SK-MEL-5 melanoma -39.6% [100 µM] | UACC-62 melanoma -23.2% [100 µM] | LOX IMVI melanoma -72.8% [100 µM] | SK-MEL-28 melanoma 0.379% [100 µM] | SK-MEL-2 melanoma -31.2% [100 µM] | EKVX NSCLC -10.3% [100 µM] | SN12C renal -45.8% [100 µM] | UO-31 renal -100% [100 µM] | TK-10 renal -69.8% [100 µM] | ACHN renal -80.3% [100 µM] | CAKI-1 renal -64.3% [100 µM] | A498 renal -28.3% [100 µM] | CCRF-CEM leukemia 3.11% [100 µM] | MOLT-4 leukemia 1.86% [100 µM]

Cn1cc(-c2nnc(-c3cn(C)c4ncccc34)o2)c2ccccc21
inactive: HCT-15 colon 17.9% | HT29 colon 12.1% | SNB-19 CNS 42.3% | U251 CNS 30.1% | PC-3 prostate 39.8% | UACC-62 melanoma 27.7% | LOX IMVI melanoma 48.6% | SK-MEL-28 melanoma 55.9% | SK-MEL-2 melanoma 34.4% | EKVX NSCLC 49.9% | SN12C renal 28.4% | UO-31 renal 18% | TK-10 renal 69.9% | ACHN renal 36% | CAKI-1 renal 30.9% | CCRF-CEM leukemia 49.8% | MOLT-4 leukemia 18.3%
active: SNB-75 CNS -18.3% | SK-MEL-5 melanoma 0.903% | A498 renal -20.3%

COCCCNc1nc(NC(=O)c2cc(Br)cc(C(F)(F)F)c2)cc(-c2cccnc2)n1
inactive: HCT-15 colon 85.9% | HT29 colon 83.7% | SNB-75 CNS 115% | SNB-19 CNS 95.9% | U251 CNS 85.9% | PC-3 prostate 70.6% | SK-MEL-5 melanoma 70.6% | UACC-62 melanoma 90.5% | LOX IMVI melanoma 104% | SK-MEL-28 melanoma 98.6% | SK-MEL-2 melanoma 80.6% | EKVX NSCLC 96% | SN12C renal 89.1% | UO-31 renal 60.6% | TK-10 renal 95.8% | ACHN renal 87.4% | CAKI-1 renal 81.4% | A498 renal 76.2% | CCRF-CEM leukemia 80.8% | MOLT-4 leukemia 80.1%

CCCCCCCCCCCCCCNC(=O)Nc1ccc(Cl)c(Cl)c1
inactive: HCT-15 colon 16.9% | HT29 colon 46.6% | SNB-75 CNS 53.7% | SNB-19 CNS 56.3% | U251 CNS 19.8% | PC-3 prostate 16.7% | SK-MEL-5 melanoma 51.3% | UACC-62 melanoma 33.6% | SK-MEL-28 melanoma 60.9% | SK-MEL-2 melanoma 14.5% | EKVX NSCLC 31.9% | SN12C renal 20.2% | TK-10 renal 41.3% | CAKI-1 renal 10.8% | A498 renal 96.7% | CCRF-CEM leukemia 63.7% | MOLT-4 leukemia 103%
active: LOX IMVI melanoma 7.74% | UO-31 renal 8.71% | ACHN renal 9.14%

CCOC(CNC(=O)c1cccc([N+](=O)[O-])c1)OCC
inactive: HCT-15 colon 99.7% | HT29 colon 111% | SNB-75 CNS 82.6% | SNB-19 CNS 103% | U251 CNS 97.6% | PC-3 prostate 102% | SK-MEL-5 melanoma 89.2% | UACC-62 melanoma 88% | LOX IMVI melanoma 89.1% | SK-MEL-28 melanoma 106% | SK-MEL-2 melanoma 97.2% | EKVX NSCLC 97.4% | SN12C renal 92.7% | UO-31 renal 81.8% | TK-10 renal 82.8% | ACHN renal 108% | CAKI-1 renal 89.9% | A498 renal 84.5% | CCRF-CEM leukemia 111% | MOLT-4 leukemia 100%

C#C[C@]1(O)CC[C@H]2[C@@H]3CC=C4c5nc(Nc6ncccn6)sc5CC[C@]4(C)[C@H]3CC[C@@]21C
active: SNB-75 CNS -7.12% | UACC-62 melanoma 1.81% | SK-MEL-28 melanoma -41.4% | MOLT-4 leukemia 2.75%
inactive: HCT-15 colon 33.1% | HT29 colon 55.4% | SNB-19 CNS 64.8% | U251 CNS 21.9% | PC-3 prostate 32.1% | SK-MEL-5 melanoma 68.1% | LOX IMVI melanoma 26.9% | SK-MEL-2 melanoma 18% | EKVX NSCLC 43.6% | SN12C renal 82.8% | UO-31 renal 83.4% | TK-10 renal 77.3% | ACHN renal 60.7% | CAKI-1 renal 58.6% | A498 renal 34.4% | CCRF-CEM leukemia 48.6%

COc1ccc(C2CC(c3ccc4ccccc4c3)=NN2c2nc(O)c(C3=c4cc(OC)ccc4=NC3=O)s2)cc1 (stereo not given)
active: HCT-15 colon -29.1% | HT29 colon -57.3% | SNB-75 CNS -57.1% | SNB-19 CNS -14.2% | U251 CNS -92% | PC-3 prostate -71.1% | SK-MEL-5 melanoma -93.3% | UACC-62 melanoma -56% | LOX IMVI melanoma -77.6% | SK-MEL-28 melanoma -48.5% | SK-MEL-2 melanoma -69.6% | EKVX NSCLC -67.3% | SN12C renal -56% | UO-31 renal -77.3% | TK-10 renal -71% | ACHN renal -51.2% | CAKI-1 renal -59.6% | A498 renal -83.2% | CCRF-CEM leukemia 8.68% | MOLT-4 leukemia -13.2%

Cc1nc(-c2ccccc2)sc1CC#N
inactive: HCT-15 colon 102% | HT29 colon 105% | SNB-75 CNS 113% | SNB-19 CNS 103% | U251 CNS 100% | PC-3 prostate 108% | SK-MEL-5 melanoma 107% | UACC-62 melanoma 106% | LOX IMVI melanoma 102% | SK-MEL-28 melanoma 120% | SK-MEL-2 melanoma 112% | EKVX NSCLC 101% | SN12C renal 103% | UO-31 renal 106% | TK-10 renal 79.4% | ACHN renal 102% | CAKI-1 renal 97.6% | A498 renal 85.6% | CCRF-CEM leukemia 102% | MOLT-4 leukemia 93.5%

COc1cc(C(=O)/C=C/c2c(-c3ccc(F)cc3)nc3sccn23)cc(OC)c1OC
active: HT29 colon 5.08% | U251 CNS 5.59% | SK-MEL-5 melanoma -50.5% | CCRF-CEM leukemia -41.9%
inactive: HCT-15 colon 27.8% | SNB-75 CNS 32.3% | SNB-19 CNS 10% | PC-3 prostate 19.9% | UACC-62 melanoma 23.3% | LOX IMVI melanoma 15.6% | SK-MEL-28 melanoma 52.2% | SK-MEL-2 melanoma 10.1% | EKVX NSCLC 49.9% | SN12C renal 64.6% | UO-31 renal 22.1% | TK-10 renal 36.5% | ACHN renal 28.3% | CAKI-1 renal 15.1% | A498 renal 48.8% | MOLT-4 leukemia 39.2%

O=C(O)c1cc([N+](=O)[O-])ccc1Br
inactive: HCT-15 colon 98.4% | HT29 colon 103% | SNB-75 CNS 89.5% | SNB-19 CNS 99.1% | U251 CNS 96.3% | PC-3 prostate 100% | SK-MEL-5 melanoma 98.9% | UACC-62 melanoma 91.9% | LOX IMVI melanoma 94.7% | SK-MEL-28 melanoma 97.8% | SK-MEL-2 melanoma 107% | EKVX NSCLC 98.5% | SN12C renal 101% | UO-31 renal 86.3% | TK-10 renal 95.5% | ACHN renal 94.2% | CAKI-1 renal 97.6% | A498 renal 106% | CCRF-CEM leukemia 105% | MOLT-4 leukemia 99.8%

COc1cc(C)cc2oc3oc(=N)c(C(=O)c4ccccc4)cc3c(=O)c12
inactive: HCT-15 colon 103% | HT29 colon 108% | SNB-75 CNS 86.2% | SNB-19 CNS 99.4% | U251 CNS 107% | PC-3 prostate 103% | SK-MEL-5 melanoma 96.8% | UACC-62 melanoma 93.5% | LOX IMVI melanoma 95.6% | SK-MEL-28 melanoma 98% | SK-MEL-2 melanoma 114% | EKVX NSCLC 106% | SN12C renal 101% | UO-31 renal 79.3% | TK-10 renal 105% | ACHN renal 95.5% | CAKI-1 renal 91.6% | A498 renal 90.3% | CCRF-CEM leukemia 118% | MOLT-4 leukemia 98.1%

CC1(C)NCCC[C@]2(C)[C@H]3C=CC4=C5C[C@](C)(CO)CC[C@]5(C)CC[C@@]4(C)[C@]3(C)CC[C@@H]12
active: HCT-15 colon -89.3% [100 µM] | HT29 colon -62.1% [100 µM] | SNB-75 CNS -97.7% [100 µM] | SNB-19 CNS -90.4% [100 µM] | U251 CNS -59.7% [100 µM] | PC-3 prostate -79.1% [100 µM] | SK-MEL-5 melanoma -91.5% [100 µM] | UACC-62 melanoma -94.3% [100 µM] | LOX IMVI melanoma -91.5% [100 µM] | SK-MEL-28 melanoma -97.3% [100 µM] | SK-MEL-2 melanoma -84.9% [100 µM] | EKVX NSCLC -87.1% [100 µM] | SN12C renal -94% [100 µM] | UO-31 renal -98.1% [100 µM] | TK-10 renal -78.3% [100 µM] | ACHN renal -95.4% [100 µM] | CAKI-1 renal -96.5% [100 µM] | A498 renal -88.7% [100 µM] | CCRF-CEM leukemia -44.1% [100 µM] | MOLT-4 leukemia -56.7% [100 µM]

O=C1/C(=C/c2cccc(OCc3ccccc3)c2)Oc2cc(OCCN3CCCCC3)ccc21
inactive: HT29 colon 21% | SNB-75 CNS 76% | SNB-19 CNS 83.9% | U251 CNS 61.1% | PC-3 prostate 47.1% | SK-MEL-5 melanoma 78.6% | UACC-62 melanoma 77.8% | LOX IMVI melanoma 32.1% | SK-MEL-28 melanoma 76.6% | SK-MEL-2 melanoma 134% | EKVX NSCLC 87.6% | SN12C renal 81.9% | UO-31 renal 65.1% | TK-10 renal 118% | ACHN renal 97.6% | CAKI-1 renal 84.4% | A498 renal 81.7% | CCRF-CEM leukemia 53.8% | MOLT-4 leukemia 82.4%
active: HCT-15 colon -37%

Cc1ccc(Oc2c(/C=N/NC(=O)Cn3c(=O)sc4ccccc43)c(C)nn2-c2ccccc2)cc1
inactive: HCT-15 colon 42.2% | HT29 colon 31.3% | SNB-75 CNS 53.4% | SNB-19 CNS 61.5% | U251 CNS 42.9% | PC-3 prostate 35.8% | SK-MEL-5 melanoma 37.7% | UACC-62 melanoma 52.7% | LOX IMVI melanoma 64.7% | SK-MEL-28 melanoma 93.5% | SK-MEL-2 melanoma 75.5% | EKVX NSCLC 38% | SN12C renal 29.5% | UO-31 renal 25.8% | TK-10 renal 62.4% | ACHN renal 43.2% | CAKI-1 renal 28.8% | A498 renal 78.2% | CCRF-CEM leukemia 40.8%
active: MOLT-4 leukemia 8.72%

N#C/C(C(=O)c1ccccc1)=C1/C(=O)Nc2ccc(Br)cc21
inactive: HCT-15 colon 107% | HT29 colon 113% | SNB-75 CNS 70.5% | SNB-19 CNS 98.6% | U251 CNS 106% | PC-3 prostate 96.4% | SK-MEL-5 melanoma 95.5% | UACC-62 melanoma 92.5% | LOX IMVI melanoma 103% | SK-MEL-28 melanoma 105% | SK-MEL-2 melanoma 113% | EKVX NSCLC 87.5% | SN12C renal 91.8% | UO-31 renal 67.2% | TK-10 renal 142% | ACHN renal 88.7% | CAKI-1 renal 84% | A498 renal 96.8% | CCRF-CEM leukemia 110% | MOLT-4 leukemia 101%
